Source: PubChem BioAssay (EPA / NIEHS)
Calls of active or inactive are those of the source. The calls were made as follows: active = hit-call score of the fitted dose curve at least 0.9, where 1 is the maximum; inactive = score below 0.9.

Legend:
[1] = ATG_ERE_CIS: Attagene CIS-FACTORIAL HepG2 Assay for Estrogen Response Element (ERE) (AID 2282940); details: HepG2 ERE cis-reporter, Attagene RNA transcript; actives raise or lower the signal
How it was run: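 HepG2 cells transiently transfected with cis-promoter-driven multiplexed reporter transcription units report endogenous TF activity. After 24 h compound exposure, reporter mRNA is quantified by RT-PCR with capillary electrophoresis fluorescence; bidirectional fitting versus DMSO baseline.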

[2] = ATG_Ets_CIS: Attagene CIS-FACTORIAL HepG2 Assay for human Erythroblast Transformation Specific (ETS) (AID 2282941); details: HepG2 ETS cis-reporter transcription, actives raise or lower the signal
How it was run: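 HepG2 cells transfected with multiple cis-regulated reporter units measuring endogenous ETS-driven transcription, 24 h after dosing. Reporter mRNA quantified by RT-PCR with capillary electrophoresis; bidirectional fit relative to DMSO.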

[3] = biological target: Hepatocyte nuclear factor 3-beta (Homo sapiens) (UniProt Q9Y261); assay: ATG_FoxA2_CIS: Attagene CIS-FACTORIAL HepG2 Assay for human Forkhead box A2 (FOXA2) (AID 2282942); details: HepG2 cis-reporter transcription factor activity, 24 h; actives raise or lower the signal
How it was run: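 Endogenous transcription factor activity is captured via cis-element-driven reporter transcripts in transfected HepG2. Total RNA taken at 24 h post-dosing; labelled RT-PCR products resolved by capillary electrophoresis. Gain or loss fitted versus DMSO.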

[4] = ATG_FoxO_CIS: Attagene CIS-FACTORIAL HepG2 Assay for human Forkhead box O (FoxO) (AID 2282943); details: HepG2 Attagene cis-reporter, FoxO element, mRNA; actives raise or lower the signal
How it was run: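 Human hepatoma HepG2 cells carry transiently introduced reporter transcription units controlled by cis promoter elements. Chemical treatment lasted 24 h, and mRNA signal was compared with DMSO.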

[5] = ATG_GATA_CIS: Attagene CIS-FACTORIAL HepG2 Assay for human GATA Binding Protein (AID 2282944); details: HepG2 GATA cis-element reporter, Attagene multiplex mRNA; actives raise or lower the signal
How it was run: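 HepG2 cells transiently transfected with multiplexed cis-element reporter units reflecting endogenous transcription factor activity; reporter mRNA measured after 24 h dosing by RT-PCR, 6-FAM labeling, HpaI digestion and capillary electrophoresis. Bidirectional fitting versus DMSO baseline.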

[6] = ATG_GLI_CIS: Attagene CIS-FACTORIAL HepG2 Assay for human Zinc Finger Protein GLI1 (AID 2282945); details: HepG2, Attagene cis-factorial reporter mRNA, GLI element; actives raise or lower the signal
How it was run: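 Bidirectional curve fits relative to DMSO, using reporter mRNA levels from RT-PCR plus capillary electrophoresis. Cells were HepG2 transiently carrying cis-regulated reporter constructs, harvested 24 h after dosing.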

[7] = ATG_GRE_CIS: Attagene CIS-FACTORIAL HepG2 Assay for human Glucocorticoid Response Elements (GRE) (AID 2282947); details: HepG2 GRE cis-reporter, Attagene multiplex mRNA; actives raise or lower the signal
How it was run: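 Assay uses human hepatoma HepG2 cells transfected with cis-promoter reporter units, exposed 24 h. mRNA from reporters detected by RT-PCR plus capillary electrophoresis; DMSO serves as negative control and baseline.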

[8] = ATG_ISRE_CIS: Attagene CIS-FACTORIAL HepG2 Assay for human Interferon Regulatory Factor 1 (IRF1) binding to an Interferon-Stimulated Response Element (ISRE) (AID 2282948); details: HepG2 ISRE cis-reporter (Attagene), mRNA transcription readout; actives raise or lower the signal
How it was run: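 Transiently transfected HepG2 cells carrying cis-element reporter units, dosed 24 hours. Reporter mRNA quantified by RT-PCR, fluorescent primer extension, HpaI digestion and capillary electrophoresis. Bidirectional fitting relative to DMSO.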

[9] = ATG_M_32_CIS: Attagene CIS-FACTORIAL HepG2 Assay for M32 Transcription Factor (Internal Marker) (AID 2282949); details: HepG2 Attagene cis-factorial M32 reporter, mRNA; actives raise or lower the signal;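 also: background control marker of the multiplexed CIS panel rather than a real target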
How it was run: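 Following 24 h chemical exposure of HepG2 cells transiently expressing cis-promoter reporter constructs, reporter transcript levels were determined by RT-PCR with fluorescent labelling and capillary electrophoresis, then fitted bidirectionally against DMSO.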

[10] = ATG_M_06_CIS: Attagene CIS-FACTORIAL HepG2 Assay for M06 Transcription Factor (Internal Marker) (AID 2282950); details: HepG2 Attagene CIS-FACTORIAL M06 internal marker reporter; actives raise or lower the signal
How it was run: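 HepG2 cells transiently transfected with cis-regulated multiple reporter transcription units were exposed to chemical for 24 h; reporter mRNA was quantified by RT-PCR, 6-FAM primer labelling, HpaI digestion and capillary electrophoresis, fitted bidirectionally against DMSO.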

[11] = biological target: Hypoxia-inducible factor 1-alpha (Homo sapiens) (UniProt Q16665); assay: ATG_HIF1a_CIS: Attagene CIS-FACTORIAL HepG2 Assay for human Hypoxia Inducible Factor 1 (HIF1A) (AID 2282951); details: HepG2 Attagene cis-factorial HIF1a reporter transcription; actives raise or lower the signal
How it was run: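 Activity is fitted in both directions relative to DMSO. Reporter transcripts are read by RT-PCR, fluorescent primer extension and capillary electrophoresis after 24 h chemical treatment. The cells are HepG2 carrying transiently transfected cis-element-driven reporter units responding to endogenous factors.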

[12] = biological target: Hepatocyte nuclear factor 6 (Homo sapiens) (UniProt Q9UBC0); assay: ATG_HNF6_CIS: Attagene CIS-FACTORIAL HepG2 Assay for human Hepatocyte Nuclear Factor 6 (HNF6) (AID 2282952); details: HepG2 Attagene cis-factorial HNF6 reporter transcription; actives raise or lower the signal
How it was run: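 Transiently transfected HepG2 cells expressing cis-regulated reporter transcription units were exposed to chemical for 24 h in a 24-well format. Reporter transcript abundance was determined by fluorescence capillary electrophoresis.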

[13] = biological target: Heat shock factor protein 1 (Homo sapiens) (UniProt Q00613); assay: ATG_HSE_CIS: Attagene CIS-FACTORIAL HepG2 Assay for human Heat Shock Transcription Factor 1 (HSE) (AID 2282953); details: HepG2 HSE cis-reporter, Attagene RNA transcription; actives raise or lower the signal
How it was run: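 HepG2 cells transiently transfected with multiple reporter transcription units under cis-regulatory promoter control, measuring endogenous transcription factor activity. After 24 h chemical exposure, reporter mRNA quantified by RT-PCR, fluorescent labelling, HpaI digestion and capillary electrophoresis; bidirectional fit versus DMSO.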

[14] = ATG_MRE_CIS: Attagene CIS-FACTORIAL HepG2 Assay for human Metal Responsive Element (MRE) (AID 2282954); details: HepG2 MRE cis-reporter transcription, Attagene multiplex; actives raise or lower the signal
How it was run: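 After a 24 h chemical exposure, transiently transfected HepG2 cells yield RNA whose reporter sequences are amplified, FAM-labelled and sized by capillary electrophoresis. Curves are fitted bidirectionally relative to DMSO.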

[15] = biological target: Paired box protein Pax-6 (Homo sapiens) (UniProt P26367); assay: ATG_Pax6_CIS: Attagene CIS-FACTORIAL HepG2 Assay for human Paired Box 6 (PAX6) (AID 2282956); details: HepG2 CIS-FACTORIAL PAX6 reporter transcription, RNA readout; actives raise or lower the signal
How it was run: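 HepG2 cells transiently transfected with cis-promoter-driven multiplexed reporter units sensing endogenous transcription factor activity; 24 h chemical exposure. Reporter mRNA quantified by RT-PCR, 6-FAM labelling, HpaI digestion and capillary electrophoresis; bidirectional fit versus DMSO baseline.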

[16] = ATG_PXRE_CIS: Attagene CIS-FACTORIAL HepG2 Assay for human Pregnane X Receptor Element (PXRE) (AID 2282957); details: HepG2 Attagene CIS-FACTORIAL PXRE reporter, mRNA; actives raise or lower the signal
How it was run: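 Cis-element reporter mRNA in human hepatoma HepG2 cells is measured 24 h post-dosing by RT-PCR, primer-extension labeling and capillary electrophoresis; gain or loss of signal is fitted relative to DMSO.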

[17] = ATG_RORE_CIS: Attagene CIS-FACTORIAL HepG2 Assay for human RAR-related Orphan Receptor Element (RORE) (AID 2282959); details: HepG2 Attagene cis-factorial RORE reporter, mRNA; actives raise or lower the signal
How it was run: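 RORE reporter transcripts reflecting endogenous factor activity were read after 24 h compound exposure of transfected HepG2 cells, using reverse transcription, PCR, fluorescent labelling and capillary electrophoresis sizing. Gain or loss fitted against DMSO.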

[18] = ATG_PBREM_CIS: Attagene CIS-FACTORIAL HepG2 Assay for human Phenobarbital-responsive Enhancer Module (PBREM) (AID 2282955); details: HepG2 PBREM cis-reporter, Attagene multiplexed transcription; actives raise or lower the signal
How it was run: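 Endogenous transcription factor activity was read from reporter transcripts in transiently transfected human HepG2 liver cells after 24 h dosing. RT-PCR products were fluorescently labelled, HpaI-cut and sized by capillary electrophoresis; activity fitted bidirectionally against DMSO baseline.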

[19] = ATG_PPRE_CIS: Attagene CIS-FACTORIAL HepG2 Assay for human Peroxisome Proliferator-activated Response Element (PPRE) (AID 2282958); details: HepG2 PPRE cis-element reporter, Attagene transcription factor profiling; actives raise or lower the signal
How it was run: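 Endogenous PPRE-driven transcription is measured in HepG2 cells carrying transfected multi-reporter constructs. Reporter transcripts are quantified by RT-PCR, HpaI digestion and capillary electrophoresis 24 h after dosing. DMSO baseline, bidirectional fit.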

Sequence of Hepatocyte nuclear factor 6 (Homo sapiens) (Q9UBC0 whole entry, looked up): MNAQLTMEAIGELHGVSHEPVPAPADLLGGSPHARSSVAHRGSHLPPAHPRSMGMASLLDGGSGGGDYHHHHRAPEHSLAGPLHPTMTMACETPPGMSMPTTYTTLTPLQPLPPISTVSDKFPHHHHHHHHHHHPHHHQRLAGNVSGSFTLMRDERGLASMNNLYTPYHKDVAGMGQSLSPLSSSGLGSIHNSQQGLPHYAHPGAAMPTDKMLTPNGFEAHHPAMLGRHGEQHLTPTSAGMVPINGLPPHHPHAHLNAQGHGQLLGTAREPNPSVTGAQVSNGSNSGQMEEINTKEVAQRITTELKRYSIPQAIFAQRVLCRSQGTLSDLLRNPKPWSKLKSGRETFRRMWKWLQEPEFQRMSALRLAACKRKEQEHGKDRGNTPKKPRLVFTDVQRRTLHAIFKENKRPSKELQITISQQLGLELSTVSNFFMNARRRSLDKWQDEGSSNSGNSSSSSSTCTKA
Sequence of Hypoxia-inducible factor 1-alpha (Homo sapiens) (Q16665 whole entry, looked up): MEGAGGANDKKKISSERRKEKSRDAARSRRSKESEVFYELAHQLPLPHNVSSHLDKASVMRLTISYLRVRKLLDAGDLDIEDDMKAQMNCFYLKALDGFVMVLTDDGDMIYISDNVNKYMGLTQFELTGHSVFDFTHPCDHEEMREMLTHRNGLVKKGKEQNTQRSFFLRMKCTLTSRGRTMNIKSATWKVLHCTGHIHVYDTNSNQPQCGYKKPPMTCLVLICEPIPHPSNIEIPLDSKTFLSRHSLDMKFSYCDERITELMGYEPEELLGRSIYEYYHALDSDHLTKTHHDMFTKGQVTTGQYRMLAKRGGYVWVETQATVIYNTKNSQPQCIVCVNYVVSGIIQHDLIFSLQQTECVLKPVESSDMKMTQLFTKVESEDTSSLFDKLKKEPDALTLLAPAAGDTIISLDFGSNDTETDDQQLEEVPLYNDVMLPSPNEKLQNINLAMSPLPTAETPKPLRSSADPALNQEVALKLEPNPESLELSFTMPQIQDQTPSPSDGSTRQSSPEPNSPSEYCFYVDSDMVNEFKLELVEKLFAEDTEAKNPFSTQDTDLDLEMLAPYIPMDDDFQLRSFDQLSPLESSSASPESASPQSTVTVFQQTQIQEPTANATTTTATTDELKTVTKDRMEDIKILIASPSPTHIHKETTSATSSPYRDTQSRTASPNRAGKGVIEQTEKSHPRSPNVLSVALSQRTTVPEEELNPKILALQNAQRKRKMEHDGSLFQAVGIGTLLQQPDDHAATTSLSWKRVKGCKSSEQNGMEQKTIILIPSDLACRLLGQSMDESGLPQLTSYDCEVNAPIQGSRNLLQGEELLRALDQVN
Sequence of Heat shock factor protein 1 (Homo sapiens) (Q00613 whole entry, looked up): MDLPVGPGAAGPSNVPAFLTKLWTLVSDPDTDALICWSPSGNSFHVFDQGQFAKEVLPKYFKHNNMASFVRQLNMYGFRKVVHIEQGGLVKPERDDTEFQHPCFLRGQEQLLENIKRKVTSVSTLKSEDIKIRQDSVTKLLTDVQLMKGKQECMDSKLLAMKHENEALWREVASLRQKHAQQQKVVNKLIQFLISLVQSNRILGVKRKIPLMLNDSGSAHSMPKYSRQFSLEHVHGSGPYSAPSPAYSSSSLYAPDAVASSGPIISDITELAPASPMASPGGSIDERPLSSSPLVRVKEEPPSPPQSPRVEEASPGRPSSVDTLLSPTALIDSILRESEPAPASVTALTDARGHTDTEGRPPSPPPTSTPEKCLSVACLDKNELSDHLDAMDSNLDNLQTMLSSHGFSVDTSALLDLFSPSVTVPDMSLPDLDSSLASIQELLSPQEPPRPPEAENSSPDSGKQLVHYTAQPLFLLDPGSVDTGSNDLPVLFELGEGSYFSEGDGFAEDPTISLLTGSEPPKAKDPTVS
Sequence of Paired box protein Pax-6 (Homo sapiens) (P26367 whole entry, looked up): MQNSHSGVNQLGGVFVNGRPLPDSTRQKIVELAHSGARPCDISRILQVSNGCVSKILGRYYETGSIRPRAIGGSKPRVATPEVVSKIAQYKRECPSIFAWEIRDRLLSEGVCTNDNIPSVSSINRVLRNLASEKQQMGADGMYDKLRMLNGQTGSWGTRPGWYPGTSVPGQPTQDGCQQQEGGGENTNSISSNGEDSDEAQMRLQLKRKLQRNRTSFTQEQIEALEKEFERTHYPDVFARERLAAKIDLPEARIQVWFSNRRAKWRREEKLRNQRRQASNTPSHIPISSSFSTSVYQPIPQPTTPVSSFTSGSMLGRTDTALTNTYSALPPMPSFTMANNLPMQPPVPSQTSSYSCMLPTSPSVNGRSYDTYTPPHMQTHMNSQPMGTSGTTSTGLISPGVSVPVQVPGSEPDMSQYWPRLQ
Sequence of Hepatocyte nuclear factor 3-beta (Homo sapiens) (Q9Y261 whole entry, looked up): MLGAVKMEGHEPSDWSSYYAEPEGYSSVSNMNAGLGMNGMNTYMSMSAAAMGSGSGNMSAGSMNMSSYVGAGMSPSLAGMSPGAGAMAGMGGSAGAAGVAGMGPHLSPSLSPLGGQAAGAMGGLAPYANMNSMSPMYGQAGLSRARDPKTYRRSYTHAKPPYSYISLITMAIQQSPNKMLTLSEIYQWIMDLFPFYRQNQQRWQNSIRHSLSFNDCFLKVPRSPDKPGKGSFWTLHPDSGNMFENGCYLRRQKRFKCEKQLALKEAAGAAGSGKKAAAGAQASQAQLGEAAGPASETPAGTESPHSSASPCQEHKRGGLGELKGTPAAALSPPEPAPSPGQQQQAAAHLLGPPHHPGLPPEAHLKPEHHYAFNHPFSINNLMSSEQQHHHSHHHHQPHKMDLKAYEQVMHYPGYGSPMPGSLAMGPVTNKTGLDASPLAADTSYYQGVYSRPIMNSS

BrCCCCBr
outcome [1]: inactive
outcome [2]: inactive
outcome [3]: inactive
outcome [4]: inactive
outcome [5]: inactive
outcome [6]: inactive
outcome [7]: inactive
outcome [8]: inactive
outcome [9]: inactive
outcome [10]: inactive
outcome [11]: inactive
outcome [12]: inactive
outcome [13]: inactive
outcome [14]: inactive
outcome [15]: inactive
outcome [16]: inactive
outcome [17]: inactive

CCOC(=O)CC(=O)CCl
outcome [1]: inactive
AC50 [2]: 26.4 µM (active)
AC50 [3]: 133 µM (active)
outcome [4]: inactive
outcome [5]: inactive
AC50 [6]: 26.1 µM (active)
outcome [7]: inactive
AC50 [8]: 31.2 µM (active)
outcome [9]: inactive
outcome [10]: inactive
outcome [11]: inactive
outcome [12]: inactive
AC50 [13]: 146 µM (active)
outcome [18]: inactive
AC50 [15]: 27.4 µM (active)
outcome [16]: inactive
outcome [17]: inactive

CCCCN(CCCC)C(=S)[S-].CCCCN(CCCC)C(=S)[S-].[Ni+2]
outcome [1]: inactive
outcome [2]: inactive
outcome [3]: inactive
outcome [4]: inactive
outcome [5]: inactive
outcome [6]: inactive
outcome [7]: inactive
outcome [8]: inactive
outcome [9]: inactive
outcome [10]: inactive
outcome [11]: inactive
outcome [12]: inactive
outcome [13]: inactive
outcome [15]: inactive
AC50 [16]: 7.2 µM (active)
outcome [17]: inactive

N#Cc1cccnc1
outcome [1]: inactive
outcome [2]: inactive
outcome [3]: inactive
outcome [4]: inactive
outcome [5]: inactive
outcome [6]: inactive
outcome [7]: inactive
outcome [8]: inactive
outcome [9]: inactive
outcome [10]: inactive
outcome [11]: inactive
outcome [12]: inactive
outcome [13]: inactive
outcome [18]: inactive
outcome [15]: inactive
outcome [16]: inactive
outcome [19]: inactive
outcome [17]: inactive

N#Cc1ccncc1
outcome [1]: inactive
outcome [2]: inactive
outcome [3]: inactive
outcome [4]: inactive
outcome [5]: inactive
outcome [6]: inactive
outcome [7]: inactive
outcome [8]: inactive
outcome [9]: inactive
outcome [10]: inactive
outcome [11]: inactive
outcome [12]: inactive
outcome [13]: inactive
outcome [14]: inactive
outcome [15]: inactive
outcome [16]: inactive
outcome [19]: inactive
outcome [17]: inactive

CCOP(=S)(OCC)SCS(=O)(=O)C(C)(C)C
outcome [1]: inactive
outcome [2]: inactive
outcome [3]: inactive
outcome [4]: inactive
outcome [5]: inactive
outcome [6]: inactive
outcome [7]: inactive
outcome [8]: inactive
outcome [9]: inactive
outcome [10]: inactive
outcome [11]: inactive
outcome [12]: inactive
outcome [13]: inactive
outcome [18]: inactive
outcome [15]: inactive
AC50 [16]: 4.12 µM (active)
outcome [17]: inactive

O=S1OC[C@@H]2[C@H](CO1)[C@]1(Cl)C(Cl)=C(Cl)[C@@]2(Cl)C1(Cl)Cl (some centres undefined)
AC50 [1]: 2.77 µM (active)
outcome [2]: inactive
outcome [3]: inactive
outcome [4]: inactive
outcome [5]: inactive
outcome [6]: inactive
outcome [7]: inactive
outcome [8]: inactive
outcome [9]: inactive
outcome [10]: inactive
outcome [11]: inactive
outcome [12]: inactive
outcome [13]: inactive
AC50 [14]: 66.4 µM (active)
AC50 [18]: 26.4 µM (active)
outcome [15]: inactive
AC50 [16]: 2.34 µM (active)
outcome [17]: inactive

O=C1c2ccccc2C(=O)C1C(=O)C(c1ccccc1)c1ccc(Cl)cc1 (centres undefined)
outcome [1]: inactive
AC50 [2]: 182 µM (active)
AC50 [3]: 11.9 µM (active)
AC50 [4]: 54.6 µM (active)
outcome [5]: inactive
AC50 [6]: 166 µM (active)
outcome [7]: inactive
AC50 [8]: 20 µM (active)
outcome [9]: inactive
AC50 [10]: 88.4 µM (active)
outcome [11]: inactive
AC50 [12]: 61.5 µM (active)
AC50 [13]: 62.8 µM (active)
AC50 [18]: 9.73 µM (active)
AC50 [15]: 8.23 µM (active)
AC50 [16]: 1.51 µM (active)
AC50 [19]: 3.53 µM (active)
AC50 [17]: 8.58 µM (active)
